# Activity calls are given as the source filed them.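 How the source made its calls, unless noted: active means normalized viability below 100% at a tested concentration; inactive means the rest.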
# Key:
# [1] = drug combination growth inhibition, ovarian cancer – cell-based, oncology-focused library, rucaparib conditional, profiling panel (AID 1508598); conditions: patient-derived ovarian cancer cells, CellTiter-Glo viability, 144 h, stronger effect = lower value
# [2] = chitosan synthesis blockers in C. neoformans – flow cytometry, Cibacron Brilliant Red staining (AID 1347148; call rule not given here;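 further: compound exposure lasted three days at 37 degrees C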); conditions: Cryptococcus neoformans chitosan, stronger effect = lower value; at 10 µM unless noted
# [3] = MELAS cybrid and Rieske KO viability enhancers – cell-based, MELAS cybrids, Rieske KO mouse fibroblasts, CellTiter-Glo, primary screen (AID 1508586;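 active means mean z-score across replicates of 1.96 or higher in either the MELAS or the Rieske mutant cell line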;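 further: z relative to plate mean and SD of compound and empty wells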); conditions: low glucose
# [4] = target: NAD(+) hydrolase SARM1 (Homo sapiens) (UniProt Q6SZW1); assay: blocking NAD cleavage by SARM1 SAM-TIR – cell lysate, NAD-Glo luminescence (AID 1508614;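 active means compound whose remaining NAD level is above about 45 nM, limit read from the data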); conditions: SAM-TIR HEK293T lysate NADase, at 1 µM, stronger effect = higher value
# [5] = target: Mitogen-activated protein kinase 7 (Homo sapiens) (UniProt Q13164); assay: Gal4-ERK5 driven luciferase induction – cell-based, HTS, primary screen (AID 1508626;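 active means luciferase signal above three times the same-plate solvent-only control wells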;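 further: luciferase driven by Gal4-ERK5 fusion binding five Gal4 sites before minimal TATA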); conditions: HeLa Gal4-ERK5 transactivation, 18 h, at 5 µM, stronger effect = higher value
# [6] = at 0.000305 µM, OCI-C5x cells, with rucaparib 10 µM, 100% = cells with rucaparib alone
# [7] = at 0.000305 µM, OCI-C5x cells, without rucaparib
# [8] = at 0.000305 µM, OCI-P5x cells, with rucaparib 20 µM, 100% = cells with rucaparib alone
# [9] = at 0.000305 µM, OCI-P5x cells, without rucaparib
# [10] = at 0.00122 µM, OCI-C5x cells, with rucaparib 10 µM, 100% = cells with rucaparib alone
# [11] = at 0.00122 µM, OCI-C5x cells, without rucaparib
# [12] = at 0.00122 µM, OCI-P5x cells, with rucaparib 20 µM, 100% = cells with rucaparib alone
# [13] = at 0.00122 µM, OCI-P5x cells, without rucaparib
# [14] = at 0.00488 µM, OCI-C5x cells, with rucaparib 10 µM, 100% = cells with rucaparib alone
# [15] = at 0.00488 µM, OCI-C5x cells, without rucaparib
# [16] = at 0.00488 µM, OCI-P5x cells, with rucaparib 20 µM, 100% = cells with rucaparib alone
# [17] = at 0.00488 µM, OCI-P5x cells, without rucaparib
# [18] = at 0.0195 µM, OCI-C5x cells, with rucaparib 10 µM, 100% = cells with rucaparib alone
# [19] = at 0.0195 µM, OCI-C5x cells, without rucaparib
# [20] = at 0.0195 µM, OCI-P5x cells, with rucaparib 20 µM, 100% = cells with rucaparib alone
# [21] = at 0.0195 µM, OCI-P5x cells, without rucaparib
# [22] = at 0.0781 µM, OCI-C5x cells, with rucaparib 10 µM, 100% = cells with rucaparib alone
# [23] = at 0.0781 µM, OCI-C5x cells, without rucaparib
# [24] = at 0.0781 µM, OCI-P5x cells, with rucaparib 20 µM, 100% = cells with rucaparib alone
# [25] = at 0.0781 µM, OCI-P5x cells, without rucaparib
# [26] = at 0.313 µM, OCI-C5x cells, with rucaparib 10 µM, 100% = cells with rucaparib alone
# [27] = at 0.313 µM, OCI-C5x cells, without rucaparib
# [28] = at 0.313 µM, OCI-P5x cells, with rucaparib 20 µM, 100% = cells with rucaparib alone
# [29] = at 0.313 µM, OCI-P5x cells, without rucaparib
# [30] = at 1.25 µM, OCI-C5x cells, with rucaparib 10 µM, 100% = cells with rucaparib alone
# [31] = at 1.25 µM, OCI-C5x cells, without rucaparib
# [32] = at 1.25 µM, OCI-P5x cells, with rucaparib 20 µM, 100% = cells with rucaparib alone
# [33] = at 1.25 µM, OCI-P5x cells, without rucaparib
# [34] = at 5 µM, OCI-C5x cells, with rucaparib 10 µM, 100% = cells with rucaparib alone
# [35] = at 5 µM, OCI-C5x cells, without rucaparib
# [36] = at 5 µM, OCI-P5x cells, with rucaparib 20 µM, 100% = cells with rucaparib alone
# [37] = at 5 µM, OCI-P5x cells, without rucaparib
# [38] = MELAS cybrid survival, CellTiter-Glo 48 h, stronger effect = higher value
# [39] = Rieske KO mouse fibroblast survival, CellTiter-Glo 72 h
# Mitogen-activated protein kinase 7 (Homo sapiens), sequence (Q13164 whole entry, looked up, the tested form may be a part): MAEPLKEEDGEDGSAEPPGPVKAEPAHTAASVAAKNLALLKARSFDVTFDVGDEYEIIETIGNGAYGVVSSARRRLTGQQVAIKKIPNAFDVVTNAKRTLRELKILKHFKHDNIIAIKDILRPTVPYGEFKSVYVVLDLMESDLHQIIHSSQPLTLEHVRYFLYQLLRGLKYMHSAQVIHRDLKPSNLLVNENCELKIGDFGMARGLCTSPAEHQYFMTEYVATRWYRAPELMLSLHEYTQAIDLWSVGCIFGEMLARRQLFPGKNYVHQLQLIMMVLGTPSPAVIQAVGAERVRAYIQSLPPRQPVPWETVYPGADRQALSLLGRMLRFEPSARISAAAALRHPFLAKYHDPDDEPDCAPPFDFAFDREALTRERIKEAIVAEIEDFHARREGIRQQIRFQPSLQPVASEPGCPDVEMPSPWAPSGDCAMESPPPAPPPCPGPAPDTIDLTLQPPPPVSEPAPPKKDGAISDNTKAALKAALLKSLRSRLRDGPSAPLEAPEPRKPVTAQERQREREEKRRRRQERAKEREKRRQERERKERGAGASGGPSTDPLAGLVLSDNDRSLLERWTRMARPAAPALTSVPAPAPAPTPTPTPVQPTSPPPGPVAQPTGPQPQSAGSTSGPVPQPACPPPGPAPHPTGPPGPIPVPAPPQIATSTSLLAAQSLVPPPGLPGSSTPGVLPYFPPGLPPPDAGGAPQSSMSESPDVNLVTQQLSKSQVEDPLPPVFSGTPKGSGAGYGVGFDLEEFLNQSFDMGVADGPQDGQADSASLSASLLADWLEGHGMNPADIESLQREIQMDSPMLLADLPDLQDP
# NAD(+) hydrolase SARM1 (Homo sapiens), sequence (Q6SZW1 whole entry, looked up, the tested form may be a part): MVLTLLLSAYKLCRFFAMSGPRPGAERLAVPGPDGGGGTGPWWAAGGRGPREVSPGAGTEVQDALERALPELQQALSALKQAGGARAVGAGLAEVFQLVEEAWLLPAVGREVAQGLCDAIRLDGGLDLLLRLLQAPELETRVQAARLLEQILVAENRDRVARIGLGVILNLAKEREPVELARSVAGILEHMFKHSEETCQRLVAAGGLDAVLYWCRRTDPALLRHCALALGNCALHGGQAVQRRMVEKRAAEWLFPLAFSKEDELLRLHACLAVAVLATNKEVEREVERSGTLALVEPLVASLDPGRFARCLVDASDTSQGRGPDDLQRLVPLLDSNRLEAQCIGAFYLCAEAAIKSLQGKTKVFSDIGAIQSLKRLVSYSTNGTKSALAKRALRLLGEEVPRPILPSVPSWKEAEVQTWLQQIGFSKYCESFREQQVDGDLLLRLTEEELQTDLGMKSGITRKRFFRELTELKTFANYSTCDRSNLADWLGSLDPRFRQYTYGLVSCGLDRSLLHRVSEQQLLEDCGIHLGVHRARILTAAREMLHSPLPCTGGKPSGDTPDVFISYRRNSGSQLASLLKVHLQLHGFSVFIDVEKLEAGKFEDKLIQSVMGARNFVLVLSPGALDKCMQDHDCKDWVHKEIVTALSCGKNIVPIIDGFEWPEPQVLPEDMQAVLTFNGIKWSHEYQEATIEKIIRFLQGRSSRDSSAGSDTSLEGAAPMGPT
smiles,measurement,setting,value
C/C(=C\c1csc(C)n1)[C@H]1C[C@@H]2O[C@]2(C)CCC[C@H](C)[C@H](O)[C@@H](C)C(=O)C(C)(C)[C@H](O)CC(=O)O1,viability,[1]; [6],47% (active)
same,viability,[1]; [7],25.7% (active)
same,viability,[1]; [8],57.2% (active)
same,viability,[1]; [9],15.5% (active)
same,viability,[1]; [10],36.1% (active)
same,viability,[1]; [11],27.1% (active)
same,viability,[1]; [12],48.9% (active)
same,viability,[1]; [13],17.2% (active)
same,viability,[1]; [14],39.5% (active)
same,viability,[1]; [15],27.9% (active)
same,viability,[1]; [16],48% (active)
same,viability,[1]; [17],17.6% (active)
same,viability,[1]; [18],34.8% (active)
same,viability,[1]; [19],27.5% (active)
same,viability,[1]; [20],47.2% (active)
same,viability,[1]; [21],16.3% (active)
same,viability,[1]; [22],35.3% (active)
same,viability,[1]; [23],27.6% (active)
same,viability,[1]; [24],45.8% (active)
same,viability,[1]; [25],16.3% (active)
same,viability,[1]; [26],40.6% (active)
same,viability,[1]; [27],35.3% (active)
same,viability,[1]; [28],44.8% (active)
same,viability,[1]; [29],15.9% (active)
same,viability,[1]; [30],45.2% (active)
same,viability,[1]; [31],38.5% (active)
same,viability,[1]; [32],39.6% (active)
same,viability,[1]; [33],16.1% (active)
same,viability,[1]; [34],45.4% (active)
same,viability,[1]; [35],40.3% (active)
same,viability,[1]; [36],43.9% (active)
same,viability,[1]; [37],15.4% (active)
CC1(C)[C@@H](O)C[C@H]2[C@](C)(O)[C@@H]3CCC4[C@@H](O)[C@@]3(C[C@@H](O)[C@@]21O)C[C@@]4(C)O,fold fluorescence,[2],2.34 [at 135 µM] (active)
OC[C@@H]1O[C@H](n2cnc3cc(Cl)c(Cl)cc32)C(O)[C@@H]1O (stereo not given in full),fold fluorescence,[2],3.08 [at 156.7 µM] (inactive)
CC(=O)NC1C(OC2OC(CC(O)C3OC(n4ccc(=O)[nH]c4=O)C(O)C3O)C(O)C(O)C2NC(=O)/C=C\CC(C)C)OC(CO)C(O)C1O (stereo not given),fold fluorescence,[2],7.24 [at 69.6 µM] (inactive)
C=CC[C@]1(O)CC[C@H]2[C@@H]3CCC4=CC(=O)CCC4=C3C=C[C@@]21C,z-score,[3]; [38],0.712 (inactive)
same,z-score,[3]; [39],0.629
same,remaining NAD,[4],10 nM (inactive)
same,luciferase signal,[5],60 AU (inactive)
COCCCOc1ccnc(CS(=O)c2nc3ccccc3[nH]2)c1C (stereo not given),z-score,[3]; [38],1.01 (inactive)
same,z-score,[3]; [39],0.105
CC(CCC(=O)O)CC(C)CC(C)C(=O)/C=C(\O)C(C)CC(C)C/C=C/C(C)C(O)C(C)C(O)CC1CCC(C)(C2CCC(C)(C(C)O)O2)O1 (stereo not given),fold fluorescence,[2],5.45 [at 70.5 µM] (inactive)
C=C1C(=O)O[C@H]2C[C@H](C)[C@H]3C=CC(=O)[C@]3(C)[C@H](O)[C@@H]12,fold fluorescence,[2],9.09 [at 190.6 µM] (inactive)
CC(C)[C@@]12O[C@@H]1[C@@H]1O[C@]13[C@]1(O[C@@H]1C[C@@H]1C4=C(CC[C@@]13C)C(=O)OC4)[C@@H]2O,viability,[1]; [6],33.2% (active)
same,viability,[1]; [7],23.2% (active)
same,viability,[1]; [8],11.8% (active)
same,viability,[1]; [9],6.41% (active)
same,viability,[1]; [10],19.5% (active)
same,viability,[1]; [11],15.4% (active)
same,viability,[1]; [12],12.6% (active)
same,viability,[1]; [13],7.08% (active)
same,viability,[1]; [14],8% (active)
same,viability,[1]; [15],7.6% (active)
same,viability,[1]; [16],13.9% (active)
same,viability,[1]; [17],8.9% (active)
same,viability,[1]; [18],10.1% (active)
same,viability,[1]; [19],8.03% (active)
same,viability,[1]; [20],12.6% (active)
same,viability,[1]; [21],8.76% (active)
same,viability,[1]; [22],9.57% (active)
same,viability,[1]; [23],9.36% (active)
same,viability,[1]; [24],11.1% (active)
same,viability,[1]; [25],9.41% (active)
same,viability,[1]; [26],9.16% (active)
same,viability,[1]; [27],10.5% (active)
same,viability,[1]; [28],12.1% (active)
same,viability,[1]; [29],8.22% (active)
same,viability,[1]; [30],9.48% (active)
same,viability,[1]; [31],10% (active)
same,viability,[1]; [32],9.34% (active)
same,viability,[1]; [33],8.5% (active)
same,viability,[1]; [34],9.2% (active)
same,viability,[1]; [35],8.72% (active)
same,viability,[1]; [36],10.3% (active)
same,viability,[1]; [37],6.87% (active)

# From PubChem BioAssay
